In the library only some 3.9% were active in any assay of this set; here they are far more common.
C8 TRAIL sens = viability loss with TRAIL in NB7+C8 cells, primary screen, TRAIL sensitizer project, cell-based, ATPlite luminescence. actives 1% (n = 360,000). inhibition (viability loss, TRAIL sensitization), % at 10 µM;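 active = compounds causing at least 50% loss of cell viability in the single-dose screen, relative to plate controls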
HSP90 inh = HSP90 inhibitors, primary screen, cell lysate, luminescence. AID 1789, 2009. actives 0.91% (n = 290,000). inhibition, % at 5.6 µM. Rabbit reticulocyte lysate, luciferase refolding luminescence, 3 h;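 active = inhibition above the screen-wide mean plus 3 SD, computed separately per campaign, cut at about 16% in these data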;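 also: 0% = DMSO wells and 100% = 60 µM geldanamycin wells; inhibitors lower the luminescence because luciferase stays unfolded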
TROY signal inh = inhibitors of TROY-driven NF-kB signaling, primary screen, Q293 LMP1-TROYcd cells, NF-kB luciferase, uHTS | Q293 LMP1-TROYcd NF-kB luciferase reporter, 4 h | inhibition, % at 10 µM | actives 0.98% (n = 360,000);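 active = compounds whose plate-normalised and pattern-corrected inhibition of the luciferase reporter signal at the single screening dose is 50% or more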
aSyn UTR inh = MLPCN primary screen, SNCA 5' untranslated region. alpha-synuclein 5'UTR reporter, inhibitor activity. inhibition, % (tested at 7.5 µM). actives 0.82% (n = 300,000); in the data active = inhibition above about 60%;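 also: H4 neuroglioblastoma cells stably carrying SNCA 5'UTR luciferase fusion; 0% = DMSO wells and 100% = positive control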
HIF-2a block = HIF-2a reporter inhibitors, primary screen, luminescence, 786-0 RCC cells; inhibition, % at 18.8 µM; 786-0 RCC cells HIF-2a reporter, luciferase luminescence, overnight; AID 624352, 2012; actives 0.72% (n = 360,000);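 active = inhibition of the luminescence signal of 40% or more relative to plate controls, in a single-dose primary screen at 18.75 µM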
TWEAK-Fn14 inh = inhibitors of TWEAK-Fn14 signaling, primary screen, luciferase reporter cells, uHTS; TWEAK-stimulated Fn14 reporter cells, luciferase luminescence, 8 h; inhibition, % at 10 µM; actives 2% (n = 360,000); in the data active = inhibition above about 50%
* hit, by the source's call; ! = a repeat was not active.

COc1ccc(CCC(=O)NNC(=O)c2ccc(F)cc2)cc1 was read as C8 TRAIL sens -11.9, HSP90 inh 0.4, TROY signal inh -0.7, aSyn UTR inh -1.2, HIF-2a block 9.7 and TWEAK-Fn14 inh 52.6*.
For O=C(O)CSc1nnc(CSc2nc3ccccc3s2)n1-c1ccccc1 the results were C8 TRAIL sens 9.7, HSP90 inh -4.1, TROY signal inh 0.2, aSyn UTR inh 16.4, HIF-2a block 17.5 and TWEAK-Fn14 inh -2.4.
`N#CC(c1ccc(Cl)cc1)c1ccc2c(C(F)(F)F)cc(C(F)(F)F)nc2n1` (configuration not stated) gave C8 TRAIL sens 19.6, HSP90 inh 3.2, TROY signal inh 79.1*, aSyn UTR inh 111.6*, HIF-2a block -32.4 and TWEAK-Fn14 inh 65.1*.
For COc1cnc(-c2ccccn2)nc1NC(C)C the results were C8 TRAIL sens 29.7, HSP90 inh 2.3, TROY signal inh 10.4, aSyn UTR inh 98.2*, HIF-2a block -12.2 and TWEAK-Fn14 inh -20.6.
Screening CC(Cl)=CCn1c(NCCc2ccccc2)nc2c1c(=O)n(C)c(=O)n2C returned C8 TRAIL sens 26.0, TROY signal inh 29.2, HIF-2a block -22.4 and TWEAK-Fn14 inh 42.5.
Screening O=C(Nc1ncc(Cc2ccc(SC(F)F)cc2)s1)c1ccccc1 returned C8 TRAIL sens 33.3, HSP90 inh 1.5, TROY signal inh 7.0, aSyn UTR inh 67.7*, HIF-2a block -151.6 and TWEAK-Fn14 inh 8.9.
For CC(=O)c1cccc(-c2ccnc3c2CC(C(=O)Nc2ccc(Cl)c(C(F)(F)F)c2)O3)c1 (configuration not stated) the results were C8 TRAIL sens 4.5, TROY signal inh 35.7, HIF-2a block -2.1 and TWEAK-Fn14 inh 27.8.
For COC(=O)Cn1ccc(N(C)C)c(C#N)c1=O the results were C8 TRAIL sens -13.4, HSP90 inh 0.1, TROY signal inh -4.0, aSyn UTR inh -0.4, HIF-2a block 12.5 and TWEAK-Fn14 inh -12.5.
Screening CC(=O)Nc1ccc(C=NNc2nnc(NN=Cc3ccc(NC(C)=O)cc3)c3ccccc23)cc1 returned C8 TRAIL sens 64.1*, TROY signal inh 38.1, HIF-2a block -69.9 and TWEAK-Fn14 inh 56.4*.
For O=C1C(=O)c2cccnc2-c2ncccc21 the results were C8 TRAIL sens 96.0*, TROY signal inh 65.8*, HIF-2a block 89.6* and TWEAK-Fn14 inh 103.5*.
Screening CC(C)(C)n1c(O)c2n(c1=O)Cc1ccccc1N=C2c1ccccc1 returned C8 TRAIL sens -3.7, TROY signal inh -21.0, HIF-2a block 7.1 and TWEAK-Fn14 inh -6.5.
`O=S(=O)(c1cccc2c(S(=O)(=O)N3CCCC3)cccc12)N1CCCC1` gave C8 TRAIL sens -0.3, HSP90 inh -1.8, TROY signal inh 7.3, aSyn UTR inh 2.2, HIF-2a block 8.5 and TWEAK-Fn14 inh -18.9.
For Nc1ncnc(Sc2ncccn2)c1[N+](=O)[O-] the results were C8 TRAIL sens -7.3, HSP90 inh -3.0, TROY signal inh 30.7, aSyn UTR inh -16.2, HIF-2a block 30.1 and TWEAK-Fn14 inh 71.2*.
For O=C(NC1=NCCS1)c1cc(-c2ccc(-c3ccccc3)cc2)nc2ccccc12 the results were C8 TRAIL sens 65.1*, HSP90 inh -2.3, TROY signal inh -34.8, aSyn UTR inh -88.2, HIF-2a block -226.4 and TWEAK-Fn14 inh -48.7.
Cc1sc2ncnc(N3CCC(C(=O)Nc4ccccc4C(C)(C)C)CC3)c2c1C was read as C8 TRAIL sens 19.1, TROY signal inh 53.4*, aSyn UTR inh -4.1, HIF-2a block 14.9 and TWEAK-Fn14 inh 74.4*.
Screening COC(=O)Cc1ccc(NC(=S)N2CCCC(CO)C2)cc1 (configuration not stated) returned C8 TRAIL sens 75.2*, HSP90 inh 4.4, TROY signal inh -43.1, aSyn UTR inh -9.2, HIF-2a block -76.7 and TWEAK-Fn14 inh -3.5.
NS(=O)(=O)c1ccc(N=Nc2ccc(O)c3ncccc23)cc1 was read as C8 TRAIL sens 45.1, HSP90 inh -0.9, TROY signal inh 19.4, aSyn UTR inh 63.7*, HIF-2a block -0.8 and TWEAK-Fn14 inh 31.4.
COc1ccccc1OCC(=O)NCC1CCCN(C(=O)c2cccc(C)c2)C1 (configuration not stated) was read as C8 TRAIL sens -4.8, TROY signal inh 9.1, HIF-2a block -6.1 and TWEAK-Fn14 inh 2.2.
`O[C@H]1CN(CC2CCCCC2)[C@@H](c2ccccc2)C[C@@H]1n1cc(C2CC2)nn1` gave C8 TRAIL sens -7.5, TROY signal inh 3.6, HIF-2a block 6.6 and TWEAK-Fn14 inh -2.1.
Screening COc1ccc(/C=C2\Sc3ccc(C(=O)N4CCN(Cc5ccccc5)CC4)cc3N(C)C2=O)cc1OC returned C8 TRAIL sens 36.1, HSP90 inh -1.7, TROY signal inh 56.0*, aSyn UTR inh 21.6, HIF-2a block 29.4 and TWEAK-Fn14 inh 83.8*.
For COc1ccc(C)cc1S(=O)(=O)N1CCCC(C(=O)NCc2ccccn2)C1 (configuration not stated) the results were C8 TRAIL sens 4.3, HSP90 inh -2.4, TROY signal inh -20.3, aSyn UTR inh -4.9, HIF-2a block 9.3 and TWEAK-Fn14 inh 18.1.
`Cc1cc(NC(=O)CSc2nnc3ccc(-c4ccccc4)nn23)no1` gave C8 TRAIL sens 2.8, TROY signal inh -7.0, HIF-2a block 19.8 and TWEAK-Fn14 inh -25.9.
For COCCCN1C(=O)C(CC(=O)NCc2cccs2)CC(C(=O)N2CCCCCC2)=C1C (configuration not stated) the results were C8 TRAIL sens -12.6, TROY signal inh 19.7, HIF-2a block 4.2 and TWEAK-Fn14 inh -2.4.
CCN1CCN(Cc2ccc(NC(=O)c3cc(NC(=O)c4cc5cccc(OC)c5o4)cc(OC)c3)cc2C(F)(F)F)CC1 was read as C8 TRAIL sens 94.8*, TROY signal inh -10.8, aSyn UTR inh 28.1, HIF-2a block 6.7 and TWEAK-Fn14 inh 60.1*!.
CN(C)S(=O)(=O)c1cccc(N=C2NN=C(c3ccccc3)CS2)c1 was read as HSP90 inh 3.1.
CCOC(=O)[C@H]1[C@H]2COc3ccc(OC)cc3[C@@H]2N2C(=O)c3cc(F)c(F)cc3NC(=O)[C@@]12C was read as C8 TRAIL sens 8.3, TROY signal inh 4.0, HIF-2a block -14.0 and TWEAK-Fn14 inh 4.2.
